# Assay outcomes deposited in PubChem BioAssay by several laboratories.
# Rows were chosen to be rich in hits. Some 2% of all compounds tested hit in one or more screens of this group.
# B2AR ag – agonists of human beta-2 adrenergic receptor inducing internalization | P07550 | Am2.2-beta2AR cells, FAP receptor internalization, flow cytometry | response, % (no concentration beside the values) | actives 0.43% (n = 340,000) | AID 504454;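 active = response above a set limit, near 3 SD of response in nonfluorescent compounds, cut at about 42% in these data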
# Granule exo inh – blocks lytic granule exocytosis; TALL-104 LAMP-1 surface exposure, flow cytometry; cells stimulated with thapsigargin and PMA; inhibition, % at 10 µM; actives 0.66% (n = 360,000);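 active = inhibition above about 55%, limit read from the data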
# NOD2 RIPK2 PPI – inhibitors of human NOD2-RIPK2 interaction. inhibition, % at 4.98 µM. AID 624267. actives 0.38% (n = 360,000). O43353. CHO BLA complementation NOD2-RIPK2, CCF4 ratio; in the data active = inhibition above about 21%;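 also: 0% = vehicle only and 100% = reference blocker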
# ABHD5-PLIN5 inh – ABHD5-PLIN5 protein interaction inhibition; Q00G26+Q8WTS1; Split G. princeps luciferase complementation, luminescence, 4 h; inhibition, % at 4 µM; actives 0.78% (n = 360,000); AID 602281;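 active = inhibition above the mean inhibition across every tested compound plus 3 SD, cut at about 22% in these data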;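 also: 0% = DMSO only wells and the 100% control is not disclosed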
# TLR9-MyD88 block – inhibitors of human TLR9-MyD88 binding | Q9NR96+Q99836 | CHO BLA complementation TLR9-MyD88, CCF4 FRET ratio | inhibition, % at 4.98 µM | actives 0.21% (n = 340,000) | AID 504734;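 active = inhibition above the mean over all tested compounds plus 3 SD, cut at about 21% in these data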;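 also: 0% = DMSO only wells and 100% = clavulanate BLA inhibitor control wells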
# Target sequence (Q99836 whole entry, looked up): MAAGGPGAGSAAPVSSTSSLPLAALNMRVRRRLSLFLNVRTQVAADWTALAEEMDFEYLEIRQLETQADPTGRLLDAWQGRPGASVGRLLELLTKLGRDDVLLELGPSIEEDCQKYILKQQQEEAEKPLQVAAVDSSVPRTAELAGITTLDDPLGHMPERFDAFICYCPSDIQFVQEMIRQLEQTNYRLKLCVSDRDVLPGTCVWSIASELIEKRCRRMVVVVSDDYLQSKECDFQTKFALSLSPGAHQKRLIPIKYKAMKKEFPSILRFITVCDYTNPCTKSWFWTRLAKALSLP
# Target sequence (Q9NR96 whole entry, looked up): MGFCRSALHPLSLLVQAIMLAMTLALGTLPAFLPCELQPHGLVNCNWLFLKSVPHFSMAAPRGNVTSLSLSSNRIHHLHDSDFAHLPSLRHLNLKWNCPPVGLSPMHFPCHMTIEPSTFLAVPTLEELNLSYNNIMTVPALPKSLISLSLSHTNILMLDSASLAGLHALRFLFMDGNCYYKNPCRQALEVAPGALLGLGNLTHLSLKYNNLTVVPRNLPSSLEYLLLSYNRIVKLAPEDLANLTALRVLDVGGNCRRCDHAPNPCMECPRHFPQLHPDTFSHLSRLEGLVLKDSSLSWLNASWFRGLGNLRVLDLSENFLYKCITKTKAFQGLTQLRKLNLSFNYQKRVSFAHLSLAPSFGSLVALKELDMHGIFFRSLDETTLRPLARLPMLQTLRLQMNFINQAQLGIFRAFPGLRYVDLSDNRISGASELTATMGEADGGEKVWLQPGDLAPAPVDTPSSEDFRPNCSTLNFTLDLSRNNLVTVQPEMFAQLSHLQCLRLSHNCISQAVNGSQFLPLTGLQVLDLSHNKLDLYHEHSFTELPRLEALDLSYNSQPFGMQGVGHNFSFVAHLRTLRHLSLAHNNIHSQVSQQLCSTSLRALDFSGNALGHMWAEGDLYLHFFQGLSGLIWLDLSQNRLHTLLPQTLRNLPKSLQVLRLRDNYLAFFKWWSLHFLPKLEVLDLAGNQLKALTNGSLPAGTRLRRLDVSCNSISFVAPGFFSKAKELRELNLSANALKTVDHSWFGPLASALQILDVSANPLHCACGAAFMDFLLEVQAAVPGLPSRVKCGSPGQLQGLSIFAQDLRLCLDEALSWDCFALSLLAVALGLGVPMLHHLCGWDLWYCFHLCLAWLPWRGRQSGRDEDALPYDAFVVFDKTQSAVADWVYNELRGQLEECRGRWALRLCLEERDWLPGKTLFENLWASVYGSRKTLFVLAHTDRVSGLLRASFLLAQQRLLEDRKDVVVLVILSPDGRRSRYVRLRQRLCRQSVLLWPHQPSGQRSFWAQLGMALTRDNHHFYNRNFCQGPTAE
# TLR4 MyD88 comp – blocks binding of human TLR4 to MyD88; actives 0.18% (n = 200,000); AID 861; HeLa CL3-4 TLR4/MyD88 BLA complementation, FRET ratio; inhibition, % at 8.4 µM; O00206+Q99836; in the data active = inhibition above about 25%;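 also: 0% = vehicle and 100% = reference inhibitor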
# Exocytosis CP01 – blocks lytic granule exocytosis | shares compounds with Granule exo inh | TALL-104 cells, LAMP-1 externalization, flow cytometry; stimulated with PMA plus thapsigargin | inhibition, % at 10 µM | actives 11% (n = 1,500) | AID 651954; in the data active = inhibition above about 60%;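 also: 0% = stimulated vehicle wells and 100% = unstimulated wells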
# Active calls of the source: *; . = no result shown.
SMILES,B2AR ag,Granule exo inh,NOD2 RIPK2 PPI,ABHD5-PLIN5 inh,TLR9-MyD88 block,TLR4 MyD88 comp,Exocytosis CP01
CCc1ccc(CNC(=O)C2CCCN(c3nnc(C)c4c(C)n(-c5ccccc5)nc34)C2)cc1 (configuration not stated),5,58*,4,-2,-1,.,87*
O=C1Nc2ccccc2C1=Nc1ccc2[nH]c3ccccc3c2c1,14,3,-4,3,1,.,.
N=c1n(CC(=O)c2ccc(Br)s2)c2ccccc2n1Cc1ccccc1,14,77*,2,15,2,.,45
COc1ccc(/C=C/C(=O)c2cc(Br)ccc2OC(=O)c2ccco2)cc1OC,3,-1,-1,1,-6,-2,.
Cc1ccc(S(=O)(=O)N2CCN(C(=O)C(O)c3ccccc3)CC2)cc1 (configuration not stated),.,-1,-5,-4,.,.,.
COc1cc(NC(=O)c2ccccc2OCc2ccccc2)cc(OC)c1OC,3,84*,0,3,6,.,-7
CCOc1ccccc1N(CC(=O)Nc1ccccc1F)S(=O)(=O)c1ccccc1,8,57*,-4,6,-2,.,-15
Cc1ccc(-c2nnc(-c3ccc(NC(=O)c4ccco4)cc3)o2)cc1,14,88*,-12,8,11,-1,-1
COC(=O)Cn1nnnc1-c1nc2cc(C)c(C)cc2[nH]c1=O,.,10,7,5,.,.,.
Cc1cccc(/C=C/c2nc3ccccc3c(=O)[nH]2)c1,-8,1,-12,1,7,5,.
CCCN1CCC(NCc2cn(C)nc2-c2ccc(Oc3ccccc3)cc2)CC1,15,77*,0,10,-1,.,17
COc1cccc(CN2C(=O)C(C)N(C(=O)c3c(F)cccc3F)c3ccccc32)c1 (configuration not stated),21,56*,-6,-7,-2,.,8
O=C(Nc1nc(-c2nc3ccccc3s2)cs1)c1ccc(S(=O)(=O)N2CCOCC2)cc1,34,62*,-15,0,2,-6,8
Cc1cccc(C)c1NC(=O)C(c1ccccc1)N1CCOCC1 (configuration not stated),0,-1,2,-3,-5,-4,.
NC1=NC[C@H](Cc2ccc(O)cc2)N1CC1CCCCC1,-5,65*,4,5,4,.,-11
N#Cc1ccccc1Sc1ccccc1N,-6,1,-4,0,6,3,.
CCCc1ccc2c(C(F)(F)F)cc(C(F)(F)F)cc2n1,.,-1,-3,-8,.,.,.
COc1cc2c(cc1OC)C(O)=CC(=O)C2=O,.,4,-15,-2,-3,.,.
COc1ccccc1N1C(=O)CC(Sc2n[nH]c(-c3cccc(C)c3)n2)C1=O (configuration not stated),12,59*,-3,4,0,6,52
Cc1cc(NCc2ccccc2)n2ncc(-c3ccccc3)c2n1,-4,58*,4,-15,1,.,-11
Cc1ccc(-c2nnc(COc3cccc(-n4cnnn4)c3)o2)cc1,-12,-7,-1,4,-30,-8,.
COCCNC(=O)C1CCCN(Cc2ccc(C(C)C)cc2)CC1 (configuration not stated),.,68*,-9,-2,.,.,-4
CCc1c(C)c(C#N)c2nc3ccccc3n2c1Nc1c(C)n(C)n(-c2ccccc2)c1=O,-11,64*,-1,-5,-2,-3,-16
COc1cc(CNC(=O)c2cc3ccccc3oc2=O)cc(OC)c1OC,-10,2,-7,-4,1,.,.
CC(C)(c1ccccc1)c1ccc(OCC(O)CNC2CCN(Cc3ccccc3)CC2)cc1 (configuration not stated),23,62*,14,4,11,-1,85*
SMILES,B2AR ag,Granule exo inh,NOD2 RIPK2 PPI,ABHD5-PLIN5 inh,TLR9-MyD88 block,TLR4 MyD88 comp,Exocytosis CP01
CNC(=O)c1cccc(NC(=O)c2ccccc2OCc2ccccc2)c1,-7,63*,-3,-6,-16,.,-5
COc1ccc(COc2cccc(C=O)c2)cc1,24,-4,2,-10,-5,.,.
COc1ccc(N(CC(=O)NC(C)c2ccccc2)S(=O)(=O)c2ccc(C)cc2)cc1 (configuration not stated),-12,87*,-1,-3,0,.,-4
CC(=O)Nc1cccc(-c2cc(NC(C)=O)c3ncc(-c4cccc(C(F)(F)F)c4)n3c2)c1,.,17,-5,1,.,.,.
CN1CCN(c2cc(-c3ccccc3)nc3cc(-c4ccc(F)cc4)nn23)CC1,21,103*,6,10,-1,-1,100*
CCN(c1ccccc1)S(=O)(=O)c1ccc(OC)c(NC(=O)CNCCc2ccccc2)c1,-11,85*,-3,8,-4,-2,11
CC1(C(=O)NS(=O)(=O)c2cccs2)CCN1C(=O)CCc1ccc(Cl)cc1Cl (configuration not stated),.,-5,-9,-1,.,.,.
COc1ccccc1C=NN=Cc1ccccc1O,-6,6,0,-7,-11,.,.
CC(C)(C)C(c1nc2ccccc2[nH]1)n1c(-c2cc(Cl)cc(Cl)c2)nc2ccccc21 (configuration not stated),.,17,-12,-17,.,.,.
CC1(C(=O)NS(=O)(=O)c2cccc(C#N)c2)CCN1C(=O)c1cccc2ccccc12 (configuration not stated),.,3,-9,-4,.,.,.
COc1ccccc1N(CC(=O)NCCSCc1ccccc1)S(=O)(=O)c1ccc(C)cc1,-3,90*,3,-1,-3,.,5
CCOc1ccc(-c2cc(C(=O)NCc3ccccc3)[nH]n2)c(C)c1,.,0,8,-4,.,.,.
Cc1ccc(N=CC=C2OC(C)(C)C(C)(C)O2)c(C)c1,3,-9,-3,2,2,5,.
Cc1ccc(S(=O)(=O)c2c(N)n(CCCN(C)C)c3nc4ccccc4nc23)cc1,24,10,-5,5,-6,.,.
CCC(=O)Nc1nonc1-c1nc2ccccc2n1CCC(C)C,7,63*,-18,-4,-12,-16,-6
COc1cccc(/C=C/c2n[nH]c(=O)c(C#N)c2C)c1,0,0,-6,7,7,.,.
Nc1c(C(=O)NCc2ccco2)c2nc3ccccc3nc2n1CCc1ccccc1,1,16,-21,13,-19,-11,.
COc1cccc(C(C(=O)NC2CCCCC2)N(C(=O)c2ccco2)c2ccccc2OC)c1 (configuration not stated),2,89*,7,-6,-1,.,-7
Cc1ccc(S(=O)(=O)CCC(=O)N(CCCN2CCOCC2)c2nc3ccccc3s2)cc1,4,65*,-13,3,-6,.,-8
CCOc1ccccc1N(C(=O)c1ccco1)C(C(=O)NC1CCCC1)c1cccs1 (configuration not stated),-5,60*,10,-5,5,.,-14
